According to PubChem BioAssay (Tox21):
Results filed as inconclusive are left out. A call without a number means that no potency is given here. The source made the active and inactive calls. Unless noted, calls come from the whole dose curve; as a rule, active = well fitted curve in the direction sought with a large enough effect in the repeat runs; inconclusive = weak or mixed curves; inactive = no such curve, though single readings can be large; an effect the other way counts as inactive or inconclusive.

Experiments:
[1] = qHTS assay for small molecule agonists of the p53 signaling pathway (AID 651631; calls by dose curve; note: nearly all actives have a fitted effect of over 15% in size; note: potency is the fitted concentration of half-maximal effect)
Summary of the method: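 HCT-116 cells carrying a stable p53 response element–beta-lactamase reporter were plated, rested 5 h at 37 °C, then exposed to compound in DMSO for 16 h at 37 °C; reporter activity was read as FRET substrate fluorescence after 2 h at room temperature.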

[2] = qHTS assay for small molecules that induce genotoxicity in human embryonic kidney cells expressing luciferase-tagged ATAD5 (AID 651632); note: nearly all actives have a fitted effect of over 15% in size
Summary of the method: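 Increased luciferase signal from ATAD5-tagged reporter cells indicates DNA-damage-driven ATAD5 induction. HEK293T cells are treated for 16 hr at 37C before detection with Amplite.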

[3] = qHTS assay for small molecule agonists of the p53 signaling pathway - cell viability (AID 651633; calls by dose curve; note: series mostly up to about 83 µM; nearly all actives have a fitted effect of over 30% in size)
Summary of the method: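 p53RE-bla cells were treated with compound for 16 hours at 37 C. Cytotoxicity was then measured as CellTiter-Glo luminescence after 30 min at room temperature.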

[4] = qHTS assay for small molecules that induce genotoxicity in human embryonic kidney cells expressing luciferase-tagged ATAD5 - cell viability (AID 651634; calls by dose curve; note: nearly all actives have a fitted effect of over 25% in size; note: potency is the fitted concentration of half-maximal effect)
Summary of the method: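 Cytotoxicity counterscreen in HEK293T cells bearing an ATAD5-luciferase reporter: live-cell protease activity measured by CellTiter-Fluor fluorescence after 15.5 hr compound exposure.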

[5] = qHTS assay for small molecule disruptors of the mitochondrial membrane potential (AID 720635); note: potency is the fitted concentration of half-maximal effect
Summary of the method: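 HepG2 cells exposed to compound 1 hr at 37C, then Mito-MPS dye 30 min. Ratio read of aggregate (540/590 nm) versus monomer (490/535 nm) fluorescence.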

[6] = qHTS assay to test for compound auto fluorescence at 590 nm (red) in HepG2 cells (AID 720674)
Summary of the method: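 HepG2 cells, 2,000 per well in MEM with 10% FBS, attached overnight at 37 C, then got 23 nL compound or DMSO. After 1 hr at 37 C, 5% CO2, red fluorescence was read at 540/590 nm against Rose Bengal sodium as reference.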

[7] = qHTS assay to test for compound auto fluorescence at 535 nm (green) in HepG2 cells (AID 720675)
[8] = qHTS assay to test for compound auto fluorescence at 460 nm (blue) in HEK293 cells (AID 720678)
Summary of the method: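 Blue-channel (Ex/Em 405/460 nm) intensity measured in HEK293 cultures after overnight compound exposure at 37C; signal expressed relative to triamterene. Cells plated 2,000 per well in 10% dialyzed FBS medium and allowed 4-5 hr to attach.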

[9] = qHTS assay for small molecule disruptors of the mitochondrial membrane potential - cell viability (AID 720634; calls by dose curve;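 note: human HepG2 liver cancer cells; series mostly up to about 83 µM; nearly all actives have a fitted effect of over 20% in size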)
Summary of the method: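 After overnight attachment at 37 C, HepG2 cells received compound or DMSO vehicle for 1 hr. Viability is then taken from ATP-driven luminescence following a 30 min room-temperature CellTiter-Glo step.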

[10] = qHTS assay to test for compound auto fluorescence at 590 nm (red) in HEK293 cells (AID 720679)
Summary of the method: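 Red-channel autofluorescence (Ex/Em 540/590 nm; Rose Bengal sodium reference) was measured after overnight 37C, 5% CO2 exposure of attached HEK293 cells, 2,000 per well in medium with 10% dialyzed FBS.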

Row | SMILES | Potency [1] | Potency [2] | Potency [3] | Potency [4] | Potency [5] | Potency [6] | Potency [7] | Potency [8] | Potency [9] | Potency [10]
1 | O=[N+]([O-])c1ccc(Oc2ccc(N=C=S)cc2)cc1 | 13.3 µM (active) | inactive | inactive | inactive | 5.96 µM (active) | inactive | inactive | inactive |  | 
2 | O=C1N=C2SCCN2C(=O)C1Cc1ccc(Cl)cc1 (configuration not stated) | inactive | inactive | inactive | inactive |  | inactive | inactive | inactive | inactive | inactive
3 | CC(C)[C@H](N)C(=O)OCC(CO)OCn1cnc2c(=O)[nH]c(N)nc21 (some centres not stated) | inactive | inactive | inactive | inactive |  | inactive | inactive | inactive | inactive | inactive
4 | O=C1CCC(=O)N1CO | inactive | inactive | inactive | inactive |  | inactive | inactive | inactive | inactive | inactive
5 | O=C(O)c1ccc(OCCn2ccnc2)cc1 | inactive | inactive | inactive | inactive | inactive | inactive | inactive | inactive |  | 
6 | CC[C@@H](C(=O)O)[C@@H]1O[C@@H]([C@@H](C)[C@H](O)[C@H](C)C(=O)[C@H](CC)[C@H]2O[C@]3(C=C[C@@H](O)[C@]4(CC[C@@](C)([C@H]5CC[C@](O)(CC)[C@H](C)O5)O4)O3)[C@H](C)C[C@@H]2C)[C@@H](C)C[C@@H]1C | 3.76 µM (active) | inactive | inactive | 1.88 µM (active) |  | inactive |  | inactive | inactive | 
7 | CC1(C)[C@@H]2CC[C@@]1(C)[C@H](OC(=O)CSC#N)C2 | inactive | inactive | inactive | inactive |  | inactive | inactive | inactive | inactive | inactive
8 | CCc1ccc(S(=O)(=O)O)cc1 | inactive | inactive | inactive | inactive |  | inactive | inactive | inactive | inactive | inactive
9 | CCOC(=O)[C@H](CCc1ccccc1)N[C@H]1CCCN2CCC[C@@H](C(=O)O)N2C1=O | inactive | inactive | inactive | inactive | inactive | inactive | inactive | inactive |  | inactive
10 | O=S(=O)(O)Oc1ccc(C(c2ccc(OS(=O)(=O)O)cc2)c2ccccn2)cc1 | inactive | inactive | inactive | inactive |  | inactive | inactive | inactive | inactive | inactive
11 | NC(=O)Oc1ccc(Cc2ccccc2)cc1 | inactive | inactive | inactive | inactive | 21.1 µM (active) | inactive | inactive | inactive |  | inactive
12 | CC(C)[C@@H]1CC[C@@H](C)C[C@H]1OC(=O)c1ccccc1O | inactive | inactive | inactive | inactive |  | inactive | inactive | inactive | inactive | inactive
13 | CC(=O)N[C@@H]1C(O[C@H]2O[C@H](C(=O)O)C(O)[C@H](O)[C@H]2O)[C@H](O)[C@@H](CO)O[C@H]1O[C@@H]1C(C(=O)O)O[C@@H](O[C@H]2[C@H](O)[C@@H](CO)OC(O)[C@@H]2NC(C)=O)[C@H](O)[C@H]1O (some centres not stated) | inactive | inactive | inactive | inactive |  | inactive | inactive | inactive | inactive | inactive
14 | CO/N=C(\C(=O)N[C@@H]1C(=O)N2C(C(=O)O)=C(CSC(=O)c3ccco3)CS[C@H]12)c1csc(N)n1 | inactive | inactive | inactive | inactive |  | inactive | inactive | inactive | inactive | inactive
15 | O=C(O)CCC/C=C\C[C@@H]1[C@@H](/C=C/[C@@H](O)COc2cccc(Cl)c2)[C@H](O)C[C@@H]1O | inactive | inactive | inactive | inactive |  | inactive | inactive | inactive | inactive | inactive
16 | O=C(O[C@H]1CN2CCC1CC2)N1CCc2ccccc2[C@@H]1c1ccccc1 | inactive | inactive | inactive | inactive |  | inactive | inactive | inactive | inactive | inactive
17 | Cc1nnc(C(C)C)n1C1C[C@H]2CC[C@@H](C1)N2CC[C@H](NC(=O)C1CCC(F)(F)CC1)c1ccccc1 (some centres not stated) | inactive | inactive | inactive | inactive |  | inactive | inactive | inactive | inactive | inactive
18 | CCC(Cc1c(I)cc(I)c(O)c1I)C(=O)O (configuration not stated) | inactive | inactive | inactive | inactive |  | inactive | inactive | inactive | inactive | inactive
19 | O=S(=O)(O)CCCS(=O)(=O)O | inactive | inactive | inactive | inactive |  | inactive | inactive | inactive | inactive | inactive
20 | NCCCNCCCCNC(=O)C(O)NC(=O)CCCCCCN=C(N)N (configuration not stated) | inactive | inactive | inactive | inactive |  | inactive | inactive | inactive | inactive | inactive
21 | Cc1ccccc1OCC(O)CNCCOc1ccc(C(N)=O)cc1 (configuration not stated) | inactive | inactive | inactive | inactive |  | inactive | inactive | inactive | inactive | inactive

Row | SMILES | Potency [1] | Potency [2] | Potency [3] | Potency [4] | Potency [5] | Potency [6] | Potency [7] | Potency [8] | Potency [9] | Potency [10]
22 | CS(=O)(=O)Nc1cc2occ(NC=O)c(=O)c2cc1Oc1ccccc1 | inactive | inactive | inactive | inactive |  | inactive |  | inactive | inactive | inactive
23 | Oc1cc(O)cc(O)c1 | inactive | inactive | inactive | inactive |  | inactive | inactive | inactive | inactive | inactive
24 | Cn1cc(NC(=O)c2cc(NC(=O)c3cc(NC=O)cn3C)cn2C)cc1C(=O)NCCC(=N)N | inactive | inactive | inactive | inactive |  | inactive | inactive | inactive | inactive | inactive
25 | Cc1cccc(C)c1NC(=O)NC1=CCCN1C | inactive | inactive | inactive | inactive |  | inactive | inactive | inactive | inactive | inactive
26 | O=C1c2ccccc2C(=O)C1c1ccc(Cl)cc1 | inactive | inactive | inactive | inactive |  | inactive | inactive | inactive | inactive | inactive
27 | Nc1nc2c(c(=O)[nH]1)N(C=O)C(CNc1ccc(C(=O)N[C@@H](CCC(=O)O)C(=O)O)cc1)CN2 (some centres not stated) | inactive | inactive | inactive | inactive |  | inactive | inactive | inactive | inactive | inactive
28 | CC(=O)O[C@H]1C[C@@]2(C)[C@@H](C[C@@H](O)[C@H]3[C@@]4(C)CC[C@@H](O)[C@@H](C)[C@@H]4CC[C@@]32C)/C1=C(\CCC=C(C)C)C(=O)O | inactive | inactive | inactive | inactive |  | inactive |  | inactive | inactive | inactive
29 | CC(=O)N(CC(C)C(=O)O)c1c(I)cc(I)c(N)c1I (configuration not stated) | inactive | inactive | inactive | inactive |  | inactive | inactive | inactive | inactive | inactive
30 | O=C1NC(=O)[C@H]2[C@@H]1[C@@H]1C=C[C@H]2C1 | inactive | inactive | inactive | inactive |  | inactive |  | inactive | inactive | inactive
31 | NCc1ccccc1CC(=O)N[C@@H]1C(=O)N2C(C(=O)O)=C(CSc3nnnn3CC(=O)O)CS[C@H]12 | inactive | inactive | inactive | inactive |  | inactive | inactive | inactive | inactive | inactive
32 | CO[C@@H]1[C@@H](O[C@@H]2O[C@H](C)[C@@H](O[C@H]3C[C@@](C)(O)[C@@H](O)[C@H](C)O3)[C@H](N(C)C)[C@H]2O)[C@@H](CC=O)C[C@@H](C)[C@@H](O[C@@H]2CC[C@H](N(C)C)[C@@H](C)O2)/C=C/C=C/C[C@@H](C)OC(=O)C[C@H]1O | inactive | inactive | inactive | inactive |  | inactive | inactive | inactive | inactive | inactive
33 | CC1(C)S[C@@H]2[C@H](NC(=O)C(C(=O)O)c3ccsc3)C(=O)N2[C@H]1C(=O)O (some centres not stated) | inactive | inactive | inactive | inactive |  | inactive |  | inactive | inactive | inactive
34 | CC1(C)S[C@@H]2[C@H](NC(=O)C(C(=O)Oc3ccc4c(c3)CCC4)c3ccccc3)C(=O)N2[C@H]1C(=O)O (some centres not stated) | inactive | inactive | inactive | inactive |  | inactive | inactive | inactive | inactive | inactive
35 | C#CCOc1ccc2c(C)cc(=O)oc2c1 | inactive | inactive | inactive | inactive |  | inactive | inactive | inactive | inactive | inactive
36 | O=C(Cc1cccs1)N[C@@H]1C(=O)N2C(C(=O)[O-])=C(C[n+]3ccccc3)CS[C@H]12 | inactive | inactive | inactive | inactive |  | inactive | inactive | inactive | inactive | inactive
37 | CCCCOC(=O)C(=O)Nc1cccc(-c2nn[nH]n2)c1 | inactive | inactive | inactive |  | inactive | inactive | inactive | inactive | inactive | inactive
38 | CC(C)(C)CC(C)(C)c1cc(Cc2cc(C(C)(C)CC(C)(C)C)cc(-n3nc4ccccc4n3)c2O)c(O)c(-n2nc3ccccc3n2)c1 | inactive | inactive | inactive | inactive |  | inactive |  | inactive |  | inactive
39 | CC1(C)S[C@@H]2[C@H](NC(=O)Cc3ccccc3)C(=O)N2[C@H]1C(=O)O | inactive | inactive | inactive |  | inactive | inactive | inactive | inactive | inactive | inactive
40 | c1ccc2c(CCC3CCNCC3)c[nH]c2c1 | inactive | inactive | inactive | inactive |  | inactive | inactive | inactive |  | inactive
41 | O=P(O)(O)OC(CO)CO | inactive | inactive |  | inactive | inactive | inactive | inactive | inactive | inactive | inactive
42 | CS(=O)(=O)OCCCNCCCOS(C)(=O)=O | inactive | inactive | inactive |  | inactive | inactive | inactive | inactive | inactive | inactive
